According to PubChem BioAssay (NCI):
The panel holds about 79,000 compounds, 15% with a hit somewhere; the sample as a whole holds those more often. A number with no mark means an inactive call. Activity calls are given as the source filed them. Rule as the data show it: active = growth inhibition above about 70%; inactive = the rest.

Experiment: NCI Yeast Anticancer Drug Screen. Data for the sgs1 strain (AID 173);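 also: 0% = growth of vehicle-only control cultures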
Conditions: S. cerevisiae sgs1 mutant, active compounds read high
Protocol: Growth inhibition of yeast strains with defined genetic alterations is measured as a screen for potential anti-cancer activity. Selected strains with alterations in DNA damage repair or cell cycle control were exposed to compounds and growth inhibition was measured relative to vehicle treated controls. The strain used in this assay is sgs1

Row | Structure (SMILES) | growth inhibition (at 1.2 µM) | growth inhibition (at 3.7 µM) | growth inhibition (at 11.0 µM) | growth inhibition (at 33.0 µM) | growth inhibition (at 100.0 µM)
1 | BrCC[P+](c1ccccc1)(c1ccccc1)c1ccccc1 | -35% | -56% | -40% | 89% (active) | 94% (active)
2 | Cc1ccc2ccc3cccc4ccc1c2c34 | -3% | -1% | 2% | 23% | 42%
3 | Cc1ccc(NC(=O)/C(Cl)=C(\Cl)C(=O)O)cc1C | 1% | 6% | 29% | 99% (active) | 99% (active)
4 | NC(N)=N/N=C\c1c2ccccc2cc2ccccc12 | -25% | -31% | -44% | -1% | 93% (active)
5 | C/C(=N\NC(=S)N1CCCCC1)c1cccc(C)n1 | 9% | 91% (active) | 98% (active) | 98% (active) | 98% (active)
6 | CCOC(=O)c1cnc2c(C(F)(F)F)cccc2c1N=[N+]=[N-] | 1% | -2% | -7% | 67% | 97% (active)
7 | CC(C(=O)N1C(=O)N(C(=O)[C@H](C)C(O)c2ccccc2)[C@H](c2ccccc2)[C@H]1c1ccccc1)[C@@H](O)c1ccccc1 (stereo not given in full) | -2% | 2% | 30% | 65% | 70% (active)
8 | O=C(CCCN1CCC(O)(c2ccc(Cl)cc2)CC1)c1ccc(F)cc1 | 15% | 23% | 46% | 43% | 52%
